The values below come from ChEMBL document CHEMBL1961873, “Compounds: GSK PKIS; Assays: Nanosyn kinase panel” (2012).

Experiment [1] deals with T1, Serine/threonine-protein kinase D2 (Homo sapiens) (UniProt Q9BZL6).
T1 sequence (whole entry): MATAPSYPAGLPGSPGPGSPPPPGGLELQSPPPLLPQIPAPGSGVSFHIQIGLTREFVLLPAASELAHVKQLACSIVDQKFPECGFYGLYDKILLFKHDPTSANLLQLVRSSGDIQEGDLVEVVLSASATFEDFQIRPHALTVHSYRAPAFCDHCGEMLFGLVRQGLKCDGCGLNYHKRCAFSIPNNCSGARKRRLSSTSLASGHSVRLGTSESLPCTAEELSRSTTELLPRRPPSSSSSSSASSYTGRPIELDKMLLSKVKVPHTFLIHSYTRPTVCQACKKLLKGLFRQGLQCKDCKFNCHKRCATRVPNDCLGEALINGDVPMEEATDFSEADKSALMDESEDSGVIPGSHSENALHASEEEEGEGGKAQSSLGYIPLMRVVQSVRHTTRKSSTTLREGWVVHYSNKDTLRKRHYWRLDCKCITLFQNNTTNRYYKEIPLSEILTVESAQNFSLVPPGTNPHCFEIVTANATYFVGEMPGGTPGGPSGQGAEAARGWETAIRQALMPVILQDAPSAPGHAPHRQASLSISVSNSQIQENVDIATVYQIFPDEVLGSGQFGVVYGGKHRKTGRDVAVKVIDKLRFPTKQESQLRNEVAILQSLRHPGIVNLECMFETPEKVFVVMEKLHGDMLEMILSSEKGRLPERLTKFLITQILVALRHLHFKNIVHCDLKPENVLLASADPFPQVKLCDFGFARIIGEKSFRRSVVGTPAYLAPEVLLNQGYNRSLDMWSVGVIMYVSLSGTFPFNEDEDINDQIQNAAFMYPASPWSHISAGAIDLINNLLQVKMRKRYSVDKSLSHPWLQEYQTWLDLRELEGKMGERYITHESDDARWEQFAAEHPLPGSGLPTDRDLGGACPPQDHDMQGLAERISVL
The conditions noted are these: at 1 µM.

The target of experiment [2] is T2, Serine/threonine-protein kinase D3 (Homo sapiens) (UniProt O94806).
T2 sequence (whole entry): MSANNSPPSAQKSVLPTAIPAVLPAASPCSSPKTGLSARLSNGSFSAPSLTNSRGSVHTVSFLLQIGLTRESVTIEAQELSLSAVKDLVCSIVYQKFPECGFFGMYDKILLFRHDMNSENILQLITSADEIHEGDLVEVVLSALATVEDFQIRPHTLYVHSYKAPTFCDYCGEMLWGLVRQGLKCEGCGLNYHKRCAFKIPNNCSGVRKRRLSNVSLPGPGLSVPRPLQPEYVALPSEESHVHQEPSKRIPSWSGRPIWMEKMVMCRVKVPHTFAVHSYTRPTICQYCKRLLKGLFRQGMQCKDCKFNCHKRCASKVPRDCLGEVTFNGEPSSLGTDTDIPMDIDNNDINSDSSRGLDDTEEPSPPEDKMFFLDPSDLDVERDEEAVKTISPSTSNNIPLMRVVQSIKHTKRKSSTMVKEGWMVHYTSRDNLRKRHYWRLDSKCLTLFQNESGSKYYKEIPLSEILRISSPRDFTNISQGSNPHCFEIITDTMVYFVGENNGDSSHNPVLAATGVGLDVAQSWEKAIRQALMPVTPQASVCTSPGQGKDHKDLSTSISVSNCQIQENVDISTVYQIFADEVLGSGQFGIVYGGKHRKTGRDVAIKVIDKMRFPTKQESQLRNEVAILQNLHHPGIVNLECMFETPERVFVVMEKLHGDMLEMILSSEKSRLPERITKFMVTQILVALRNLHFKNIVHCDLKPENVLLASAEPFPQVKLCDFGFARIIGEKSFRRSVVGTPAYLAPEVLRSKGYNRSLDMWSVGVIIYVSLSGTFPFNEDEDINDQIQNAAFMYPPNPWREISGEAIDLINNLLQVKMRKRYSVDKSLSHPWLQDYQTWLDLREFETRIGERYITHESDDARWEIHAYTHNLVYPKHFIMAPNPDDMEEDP
As to conditions: at 0.1 µM.

In experiment [3] the target is T2, Serine/threonine-protein kinase D3 (Homo sapiens). The conditions noted are these: at 1 µM.
The target in experiment [4] is T3, cGMP-dependent protein kinase 1 (Homo sapiens) (UniProt Q13976).
T3 sequence (whole entry): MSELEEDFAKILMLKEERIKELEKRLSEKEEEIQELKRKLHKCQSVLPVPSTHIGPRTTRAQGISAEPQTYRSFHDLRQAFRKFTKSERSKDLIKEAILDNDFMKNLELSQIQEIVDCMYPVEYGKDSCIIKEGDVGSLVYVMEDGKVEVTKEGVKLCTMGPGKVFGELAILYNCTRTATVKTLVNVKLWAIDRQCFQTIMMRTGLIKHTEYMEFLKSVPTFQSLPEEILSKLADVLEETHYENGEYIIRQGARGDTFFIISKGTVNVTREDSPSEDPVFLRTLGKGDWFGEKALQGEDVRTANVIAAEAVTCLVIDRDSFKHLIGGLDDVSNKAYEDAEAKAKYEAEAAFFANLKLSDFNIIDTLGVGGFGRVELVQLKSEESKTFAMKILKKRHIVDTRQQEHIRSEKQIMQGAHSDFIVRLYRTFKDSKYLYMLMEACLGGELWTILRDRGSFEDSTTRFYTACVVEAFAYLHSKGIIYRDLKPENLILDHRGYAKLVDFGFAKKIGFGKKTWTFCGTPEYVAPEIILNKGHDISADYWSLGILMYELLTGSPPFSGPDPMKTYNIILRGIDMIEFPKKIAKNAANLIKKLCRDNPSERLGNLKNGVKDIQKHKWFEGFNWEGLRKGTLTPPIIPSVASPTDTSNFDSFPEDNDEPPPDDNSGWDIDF
As to conditions: at 0.1 µM.

The target in experiment [5] is T3, cGMP-dependent protein kinase 1 (Homo sapiens). As to conditions: at 1 µM.
In experiment [6] the target is T4, cGMP-dependent protein kinase 2 (Homo sapiens) (UniProt Q13237).
T4 sequence (whole entry): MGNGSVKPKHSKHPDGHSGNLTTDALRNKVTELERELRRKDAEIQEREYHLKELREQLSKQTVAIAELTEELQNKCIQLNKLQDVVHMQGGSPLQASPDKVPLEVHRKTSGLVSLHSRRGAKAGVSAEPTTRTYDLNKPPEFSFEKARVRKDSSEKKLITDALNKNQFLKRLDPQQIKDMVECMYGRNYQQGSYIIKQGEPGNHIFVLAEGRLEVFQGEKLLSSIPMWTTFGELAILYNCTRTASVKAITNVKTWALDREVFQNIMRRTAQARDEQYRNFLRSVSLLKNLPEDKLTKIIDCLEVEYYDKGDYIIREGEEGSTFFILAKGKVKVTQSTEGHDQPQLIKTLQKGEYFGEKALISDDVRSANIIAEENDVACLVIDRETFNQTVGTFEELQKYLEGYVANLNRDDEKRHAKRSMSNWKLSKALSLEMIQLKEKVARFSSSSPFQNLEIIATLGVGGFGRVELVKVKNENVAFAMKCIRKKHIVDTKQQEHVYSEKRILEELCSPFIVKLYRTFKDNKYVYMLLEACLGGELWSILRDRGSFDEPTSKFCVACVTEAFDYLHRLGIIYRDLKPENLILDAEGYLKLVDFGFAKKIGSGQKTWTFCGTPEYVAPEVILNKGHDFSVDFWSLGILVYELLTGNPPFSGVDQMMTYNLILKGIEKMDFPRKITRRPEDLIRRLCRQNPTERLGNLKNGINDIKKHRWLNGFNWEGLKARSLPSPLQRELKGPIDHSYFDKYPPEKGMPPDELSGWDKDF
As to conditions: at 0.1 µM.

Experiment [7] has as its target T4, cGMP-dependent protein kinase 2 (Homo sapiens). As to conditions: at 1 µM.
Experiment [8] deals with T5, cAMP-dependent protein kinase catalytic subunit PRKX (Homo sapiens) (UniProt P51817).
T5 sequence (whole entry): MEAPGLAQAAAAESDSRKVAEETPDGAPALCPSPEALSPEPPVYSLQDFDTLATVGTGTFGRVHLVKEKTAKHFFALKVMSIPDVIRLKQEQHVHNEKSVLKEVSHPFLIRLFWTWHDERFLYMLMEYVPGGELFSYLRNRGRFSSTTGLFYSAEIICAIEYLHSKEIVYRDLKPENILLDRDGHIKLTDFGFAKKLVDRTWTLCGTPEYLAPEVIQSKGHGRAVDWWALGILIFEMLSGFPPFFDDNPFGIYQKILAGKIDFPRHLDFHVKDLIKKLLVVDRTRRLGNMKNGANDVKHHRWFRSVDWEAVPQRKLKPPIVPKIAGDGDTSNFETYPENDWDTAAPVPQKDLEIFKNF
As to conditions: at 0.1 µM.

For experiment [9], the target named is T5, cAMP-dependent protein kinase catalytic subunit PRKX (Homo sapiens). The conditions noted are these: at 1 µM.
Experiment [10] addresses Rho-associated protein kinase 1 (Homo sapiens) (UniProt Q13464). As to conditions: at 0.1 µM.

Chain of Rho-associated protein kinase 1 (Homo sapiens) (Q13464 2-1354 limits assumed): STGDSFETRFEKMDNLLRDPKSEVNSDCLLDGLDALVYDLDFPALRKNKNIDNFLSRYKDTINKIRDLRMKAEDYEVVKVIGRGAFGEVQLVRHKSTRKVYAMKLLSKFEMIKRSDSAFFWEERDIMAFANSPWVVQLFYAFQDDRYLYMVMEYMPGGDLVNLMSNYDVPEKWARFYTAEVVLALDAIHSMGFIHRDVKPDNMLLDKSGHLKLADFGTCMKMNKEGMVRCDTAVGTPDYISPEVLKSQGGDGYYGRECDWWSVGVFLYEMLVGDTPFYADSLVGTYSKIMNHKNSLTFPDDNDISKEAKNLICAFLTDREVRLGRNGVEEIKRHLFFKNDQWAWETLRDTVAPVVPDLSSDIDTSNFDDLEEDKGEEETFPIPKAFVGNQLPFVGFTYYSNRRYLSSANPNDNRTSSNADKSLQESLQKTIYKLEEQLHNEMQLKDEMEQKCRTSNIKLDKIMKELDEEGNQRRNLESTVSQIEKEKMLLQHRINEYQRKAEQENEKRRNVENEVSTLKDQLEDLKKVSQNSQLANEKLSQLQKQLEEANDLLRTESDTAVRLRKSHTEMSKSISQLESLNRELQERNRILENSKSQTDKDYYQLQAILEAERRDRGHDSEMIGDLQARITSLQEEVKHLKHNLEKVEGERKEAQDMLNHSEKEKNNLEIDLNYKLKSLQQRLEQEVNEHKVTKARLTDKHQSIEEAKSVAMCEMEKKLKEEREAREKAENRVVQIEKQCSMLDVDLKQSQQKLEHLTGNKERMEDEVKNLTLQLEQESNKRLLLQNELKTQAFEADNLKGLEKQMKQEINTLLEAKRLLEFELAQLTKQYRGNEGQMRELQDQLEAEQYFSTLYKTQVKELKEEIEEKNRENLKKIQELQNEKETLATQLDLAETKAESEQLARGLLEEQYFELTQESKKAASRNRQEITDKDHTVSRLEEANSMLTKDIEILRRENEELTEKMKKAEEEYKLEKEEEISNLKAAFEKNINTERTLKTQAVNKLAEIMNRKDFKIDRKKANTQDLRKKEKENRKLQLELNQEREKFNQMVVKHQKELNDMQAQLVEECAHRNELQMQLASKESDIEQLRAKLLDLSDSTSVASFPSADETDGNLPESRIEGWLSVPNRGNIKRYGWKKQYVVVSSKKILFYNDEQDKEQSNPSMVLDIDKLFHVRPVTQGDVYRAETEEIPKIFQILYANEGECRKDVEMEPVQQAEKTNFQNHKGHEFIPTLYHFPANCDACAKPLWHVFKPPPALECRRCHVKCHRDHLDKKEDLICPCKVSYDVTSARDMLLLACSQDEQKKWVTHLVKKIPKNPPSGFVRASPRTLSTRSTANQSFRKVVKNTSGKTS

As for `NC(=O)c1ccc2c(-c3ccnc(NCCCO)n3)c(-c3ccc(F)cc3)nn2c1`, the inhibition is 32.7% in experiment [1]; 7.38% in [2]; 28.4% in [3]; 3.77% in experiment [4]; 5.16% in [5]; 1.84% in experiment [6]. For the same compound, the inhibition in experiment [7] was found to be 3.89%; in [8], 1.77%; in [9], 1.05%; in experiment [10], 1.85%.
Regarding `Fc1cccc(COc2ccc(Nc3ncncc3C#Cc3ccccc3)cc2Cl)c1`, the inhibition amounted to 6.54% in [1]; 6.12% in experiment [2]; 5.73% in experiment [3]; 3.8% in [4]; 4.39% in experiment [5]; 3.39% in [6]. Further, the inhibition in experiment [7] is 3.87%; in [8], 2.56%; in experiment [9] it was 5.39%; in experiment [10] it was 1.15%.
Turning to `N#Cc1cccc(Nc2ncc(-c3ccccc3)o2)c1`, the inhibition in experiment [1] was 2.25%; in [2], 1.91%; in [3], 1.02%; in experiment [4], -0.54%; in [5], 3.32%; in [6], 0.03%. For the same compound, the inhibition in experiment [7] worked out at 1.45%; in experiment [8] it was 1.09%; in experiment [9], 2.62%; in experiment [10] it was 0.04%.
For `CCn1c(-c2nonc2N)nc2cncc(C(=O)NCCNC)c21`, the inhibition in experiment [1] was 5.38%; in experiment [2], 5.66%; in experiment [3], 6.85%; in experiment [4] it was 36.2%; in experiment [5], 70%; in [6], 61.7%. Besides, the inhibition worked out at 73.8% in [7], 18.4% in experiment [8], 63.9% in experiment [9] and 71.8% in experiment [10].
In the case of `O=C1Nc2ccccc2/C1=C1\CCc2cc(O)ccc21`, the inhibition in experiment [1] came out at 15.4%; in experiment [2] it was 6.3%; in [3], 11.8%; in [4], 3.61%; in experiment [5], 8.21%; in experiment [6] it was 4.25%. For the same compound, the inhibition in experiment [7] came to 16.7%; in [8] it was 2.86%; in [9], 3.03%; in [10], 1.2%.
In the case of `COc1ccc2ncn(-c3cc(O[C@H](C)c4ccccc4C(F)(F)F)c(C(N)=O)s3)c2c1`, the inhibition in [1] is 1.77%; in experiment [2], -0.52%; in [3] it was 0.07%; in [4] it was 0.03%; in experiment [5], 1.49%; in experiment [6], 0.1%. For the same compound, the inhibition in experiment [7] was 0.7%; in [8], -0.2%; in [9] it was -0.15%; in [10] it was 0.72%.
Take `CC(C)c1ccc(-c2cc(-c3c[nH]nc3-c3ccccn3)ccn2)cc1`: the inhibition in experiment [1] was 10.9%; in experiment [2], 1.32%; in experiment [3], 5.01%; in experiment [4] it was 2.03%; in experiment [5], 2.34%; in experiment [6], -0.11%. Moreover, the inhibition in experiment [7] was 2.04%; in [8] it was -0.13%; in experiment [9] it was -0.45%; in experiment [10], 0.38%.
